# Source: PubChem BioAssay AID686979 (National Center for Advancing Translational Sciences (NCATS), 2013)
# Values joined by “and” are separate entries in the source; they are usually repeats but may differ in a detail not shown here. Equal entries are not always repeated. About 50,000 (12%) of roughly 420,000 compounds were called active. A call without a number means that no potency is given here. Another 26% or so got no clear call; they are omitted. This is one part of a sample in which actives are shown more often than they occur. Calls come from the whole dose curve; as a rule, active = well fitted inhibition curve with a large enough effect; inconclusive = small, poorly fitted or top-dose-only effect; inactive = flat fitted curve, though single readings scatter.
# Test: qHTS for Inhibitors of human tyrosyl-DNA phosphodiesterase 1 (TDP1): qHTS in cells in presence of CPT; note: nearly all actives have a fitted effect of over 55% in size
# Conditions: chicken DT40 Tdp1-/-;hTDP1 cells + 20 nM CPT, ATP luminescence, 48 h; series mostly up to 46.2 µM
# Summary of the method: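 Cell growth measured by CellTiter-Glo luminescence after a minimum 48 h, 37 C compound exposure with 20 nM CPT in Tdp1-knockout DT40 cells stably expressing hTDP1, seeded 400/well; qHTS titration format.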
# Potency is the fitted concentration of half-maximal effect.
row,SMILES,Potency
1,CC(=O)Nc1ccc(S(=O)(=O)NC2(C(F)(F)F)C(=O)NC(C)=C2C#N)cc1 (stereo unspecified),inactive
2,COc1nc(N(C)C)nc(N2CC(=O)N(CCNS(=O)(=O)c3ccc(C)cc3)C2=N)n1,inactive
3,CCOC(=O)c1c(C)oc2cc(Br)c(OCC(N)=O)cc12,inactive
4,O=C(NC1=NCCS1)c1ccc(Cl)s1,inactive
5,Cc1cccc(N2CCN(C(c3ccc(N(C)C)cc3)c3nnnn3C(C)(C)C)CC2)c1C (stereo unspecified),inactive
6,O=C(CCNS(=O)(=O)c1ccc(Br)cc1)NCC1CCCO1 (stereo unspecified),inactive
7,CCC(=O)Nc1c(C(=O)N2CCN(c3ccc(F)cc3)CC2)oc2ccccc12,13 µM (active)
8,CN(C)c1ccc(/C=C/c2sc3ccccc3[n+]2C)cc1,0.0447 µM (active)
9,COc1cc(OC)c2c(c1Cl)OC1(C2=O)C(O)=CC(=O)CC1C (stereo unspecified),inactive
10,C[C@@H]1CN([C@H](C)CO)C(=O)CCCn2cc(nn2)CO[C@H]1CN(C)S(C)(=O)=O,inactive
11,Cc1cc(NS(=O)(=O)c2ccc(NC(=O)c3cccnc3)cc2)nc(C)n1,inactive
12,CN(C)/C(=N\OC(=O)c1ccccc1)c1nonc1N,inactive
13,Cc1ccccc1NC(=O)CSC1=NCCN1,inactive
14,CC(C)CC(COCc1ccc(Cl)cc1)N1CCN(C(=O)c2ccc(C(F)(F)F)cc2)CCC1=O (stereo unspecified),14.6 µM (active)
15,O=[N+]([O-])c1cc(S(=O)(=O)NCCc2ccccn2)ccc1Cl,inactive
16,CCc1nnc(NC(=O)C2CCN(C(=O)c3ccccc3C)CC2)s1,inactive
17,C/C(=N\OCC(=O)Nc1ccc(Br)cc1)c1cccs1,inactive
18,Cn1c(=O)[nH]c(=O)c2c1[nH]c(=S)n2Cc1ccccc1,inactive
19,O=C(COC(=O)c1ncc(Cl)c(Cl)c1Cl)NNC(=O)c1ccccc1,inactive
20,CC(C)CN(C(=O)c1cccc(S(=O)(=O)N2CCCCC2)c1)C1CCS(=O)(=O)C1 (stereo unspecified),inactive
21,CCN1CCC(O)(/C=C/c2ccc(C)cc2)C(C(=O)/C=C/c2ccc(C)cc2)C1 (stereo unspecified),3.66 µM (active)
22,Cc1nc(SCC(=O)N2CCN(c3ccccc3)CC2)[nH]c(=O)c1C,inactive
23,COc1cccc2sc(NNC(=O)c3nc4ccccc4s3)nc12,5.17 µM (active)
24,CCOC(=O)c1ccc(NC(=O)CC2C(=O)N(c3cccc(OC)c3)C(=O)N2C2CCCCC2)cc1 (stereo unspecified),20.6 µM (active)

row,SMILES,Potency
1,CC(=O)NC1=NN(C(C)=O)C(C)(CCS(=O)(=O)c2ccc(Cl)c(Cl)c2)S1 (stereo unspecified),inactive
2,C=CCn1c(CCc2ccc(OC(C)C)cc2)n[nH]c1=S,inactive
3,C[C@]12CCC(=O)C=C1C=CC1C2CC[C@@]2(C)C1CC[C@@]21CCC(=O)O1 (stereo partly specified),20.6 µM (active)
4,Cn1c(SCc2ccc(F)cc2)nnc1-c1ccncc1,inactive
5,Cc1nc(NC(=O)C2CCCCC2)sc1C,inactive
6,COc1ccc(CCN2CC(C(=O)OCC(=O)NCc3ccccc3Cl)CC2=O)cc1OC (stereo unspecified),inactive
7,CC1CCN(c2nc3c(c(=O)[nH]c(=O)n3C)n2CCCc2ccccc2)CC1,16.4 µM (active)
8,CCOC(=O)C(Sc1ncc(C#N)c(N)n1)C(C)C (stereo unspecified),inactive
9,O=C(Nc1ccc([N+](=O)[O-])cc1)c1cnn2c1NC(=C1CC1)C=C2C(F)F,inactive
10,O=[N+]([O-])c1ccc(/C=C/c2ccc3cccnc3c2)cc1,7.94 µM (active)
11,CC(C)(C)c1ccc(/C=C/C(=O)Nc2ncccn2)cc1,inactive
12,C=CCn1c(P(C)(=O)O)nc2ccccc21,inactive
13,Cc1ccc2nc3c(cc(C(=O)NCCc4ccccc4)c(=N)n3CC3CCCO3)c(=O)n2c1 (stereo unspecified),20.6 µM (active)
14,Cn1nnnc1SCC(=O)Nc1cccc(S(=O)(=O)N2CCCCC2)c1,inactive
15,Cc1cccc([C@@H]2[C@@H]3C(=O)N(Cc4ccccc4)C(=O)[C@@H]3[C@]3(Cc4ccc(Cl)cc4)C(=O)N(c4cccc(Cl)c4)C(=O)N23)c1,inactive
16,O=[N+]([O-])c1ccc(NC(=S)N2CCN(c3ccccn3)CC2)cc1,16.4 µM (active)
17,Cc1ccccc1NCC(=O)N/N=C\c1ccc([N+](=O)[O-])s1,8.2 µM (active)
18,CN1C(=O)/C(=C\c2cc(Br)cs2)c2ccccc21,inactive
19,COc1ccccc1CC(NC(C)=O)C(=O)NC1CCN(C(=O)Nc2ccccc2Cl)CC1 (stereo unspecified),inactive
20,Cn1nccc1C(=O)NC1CCCc2c1cnn2-c1ccc(F)cc1F (stereo unspecified),1.46 µM (active)
21,Cc1sc(NC(=O)c2ccc3ncsc3c2)c(C(N)=O)c1C,inactive
22,O=C(NCCCN1CCOCC1)C1CCCN(S(=O)(=O)N2CCCCC2)C1 (stereo unspecified),inactive
23,CCC(C)Sc1nc2c(cnn2-c2ccc(F)cc2)c(=O)[nH]1 (stereo unspecified),inactive
24,COCCNC(=O)c1ccccc1NS(=O)(=O)c1ccc(C)c([N+](=O)[O-])c1,inactive

row,SMILES,Potency
1,O=C(CN1CCC(NC(=O)C2CC2)CC1)Nc1ccccc1[N+](=O)[O-],inactive
2,O=C(CN1CCN(c2ccc(Cl)cc2)CC1)c1ccccc1,inactive
3,COc1ccc(NS(=O)(=O)c2cccc3nsnc23)cc1Cl,inactive
4,CCc1ccccc1OCC(=O)Nc1ccc2c(c1)OCCO2,inactive
5,CCOC(=O)C1=C(CC)Nc2ccccc2N=C1NC(=O)c1cccc(S(=O)(=O)N2CCCC2)c1,inactive
6,COc1cccc(CNC(=O)c2nnn(CC(=O)Nc3cc(Cl)ccc3C)c2N)c1,inactive
7,Cc1ccc(C)c(OCCC(=O)OCC(=O)c2ccc3c(c2)NC(=O)CO3)c1,inactive
8,COc1cccc(NC(=O)CN(C)CC(=O)c2c(N)n(Cc3ccccc3)c(=O)n(C)c2=O)c1,inactive
9,CSCCC(NS(=O)(=O)c1ccc(C)cc1)C(=O)N1CCCC1 (stereo unspecified),inactive
10,S=C1SCN(CCN2CCOCC2)CN1Cc1ccccc1,5.01 µM (active)
11,COCCNc1cc(NCCOC)c([N+](=O)[O-])cc1[N+](=O)[O-],inactive
12,Cc1ccc(Cl)cc1NC(=O)COC(=O)C1CCCCC1,inactive
13,O=C(CCc1ccccc1F)N1CCN(c2ccccc2)CC1,inactive
14,COc1ccc(NC(=O)CCn2ccnc2)c(OC)c1,inactive
15,Cn1c(=O)c2c(nc(NCc3ccccc3)n2CC(N)=O)n(C)c1=O,inactive
16,Cc1ccc(CNC(=O)CSC2=Nc3ccccc3C3=NC(C)C(=O)N23)cc1 (stereo unspecified),inactive
17,O=C(CCC(=O)OCc1cccc(C(=O)Oc2ccccc2)c1)Nc1cccc2ccccc12,inactive
18,CC(C)c1cc(Cn2c3ccccc3c(=O)n2C(C)Cn2cc(C3CC3)nn2)on1 (stereo unspecified),inactive
19,CC1(C)CC(CNCCC(c2ccc(F)cc2)c2ccco2)CCO1 (stereo unspecified),25.9 µM (active)
20,CN1CCC(OC(=O)COc2ccc(Cl)cc2Cl)CC1,inactive
21,COc1cccc(N(CC(=O)Nc2cccc(F)c2)S(C)(=O)=O)c1,inactive
22,CCOC(=O)N1CCN(C(=O)C2CCN(Cc3ccc(OC)cc3OC)CC2)CC1,inactive
23,CCOc1cc(C)c(Cl)cc1S(=O)(=O)n1nnc2ccccc21,inactive
24,COc1ccc(-c2cc(=O)oc3cc(OCC(=O)N[C@@H](Cc4c[nH]c5ccccc45)C(=O)O)ccc23)cc1,inactive

row,SMILES,Potency
1,Nc1cccnc1Sc1ccccc1,inactive
2,CCOC(=O)C1=C(NC(=S)NC(=O)c2ccccc2)c2ccccc2CC1(C)C,inactive
3,CC1(C)O[C@@H]2[C@H](O1)[C@@H](CO)O[C@H]2n1c(N2CCCCC2)nc2c(N)ncnc21,inactive
4,CC1(C)[C@@H]2CC[C@@]1(C)[C@H](OC(=O)CSC#N)C2,inactive
5,Cc1cc(=O)cc(C)n1-c1ccc(Cl)c(Cl)c1,inactive
6,COc1ccc(S(=O)(=O)NNC(=O)Nc2ccc(C)cc2)c(OC)c1,inactive
7,CC[C@]1(O)C[C@@H]2CN(CCc3c([nH]c4ccccc34)[C@@](C(=O)OC)(c3cc4c(cc3OC)N(C)[C@H]3[C@@](O)(C(=O)OC)[C@H](OC(C)=O)[C@]5(CC)C=CCN6CC[C@]43[C@@H]65)C2)C1,65.1 nM (active) and 47.3 nM (active) and 146 nM (active)
8,CC(=O)CC[C@@H](C)O[C@@H]1OC(C)[C@H](O)CC1O (stereo partly specified),inactive
9,O=C(c1ccc2c(c1)N(Cc1ccccc1)C(=O)c1ccccc1S2(=O)=O)N1CCCC1,11.6 µM (active)
10,Cc1nc2ccccc2c(=O)n1NC(=O)c1ccccc1,inactive
11,COc1cc(F)ccc1-c1cc(C(=O)NCC2CCCCC2)[nH]n1,inactive
12,CCC(=O)N1CCc2cc(S(=O)(=O)NC(C(=O)NCCc3ccc(C)cc3)C(C)C)ccc21 (stereo unspecified),inactive
13,COC(=O)COc1cccc2c(=O)n(CC(=O)NCCc3ccc(OC)c(OC)c3)ccc12,inactive
14,COCCN(C(=S)Nc1ccccc1OC)C1CCN(C(C)C)CC1,inactive
15,COc1cccc(CNS(=O)(=O)c2csc(C(N)=O)c2)c1,inactive
16,O=c1[nH][nH]c(=O)c2cc(N3CCCC3)ccc12,inactive
17,CNC(=S)N/N=C/c1cn(Cc2ccc(C)cc2)c2ccccc12,18.4 µM (active)
18,COc1ccc(NS(=O)(=O)c2ccc(NC(=O)c3ccc(N(C)S(C)(=O)=O)cc3)cc2)cc1,8.2 µM (active)
19,CCOC(=O)N1CCN(c2c(NCCCN3CCCC(C)C3)c(=O)c2=O)CC1 (stereo unspecified),inactive
20,Cc1cc(OC(C)C(=O)Nc2ccc(S(=O)(=O)Nc3onc(C)c3C)cc2)cc(C)c1Cl (stereo unspecified),inactive
21,SCc1nc2ccc(Cl)cc2[nH]1,5.62 µM (active)
22,Cc1ccc(OCC(=O)NCCCNC(=O)c2cccnc2)cc1C,inactive
23,COC(=O)C(CC(=O)Nc1cc(C)ccc1C)Nc1ccccc1OC (stereo unspecified),inactive
24,CC(C)(C)c1ccc(C(=O)NCC(c2ccco2)S(=O)(=O)c2ccc(F)cc2)cc1 (stereo unspecified),20.6 µM (active)
